From PubChem BioAssay (NCI)
About 79,000 compounds went through this panel and 15% of them were active in at least one assay; those are over-represented in the sample as a whole. Calls of active or inactive are those of the source. Rule as the data show it: active = growth inhibition above about 70%; inactive = the rest.

What was measured:
[1] = NCI Yeast Anticancer Drug Screen. Data for the rad50 strain (AID 155);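 also: 0% = growth of vehicle-only cultures of the same strain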; details: S. cerevisiae rad50 strain growth inhibition; at 50.0 µM; active compounds read high
Procedure, shortened: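 Inhibition values express reduced yeast growth in compound-treated cultures relative to vehicle-treated controls.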

[2] = NCI Yeast Anticancer Drug Screen. Data for the mec2-1 strain (AID 157); details: S. cerevisiae mec2-1 strain, at 50.0 µM, active compounds read high
Procedure, shortened: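 Readout is yeast growth inhibition, normalised to vehicle-treated controls, in the mec2-1 strain exposed to compound.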

[3] = NCI Yeast Anticancer Drug Screen. Data for the sgs1 mgt1 strain (AID 161);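 also: 0% = growth of cultures given vehicle only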; details: S. cerevisiae sgs1 mgt1 strain, at 50.0 µM, active compounds read high
Procedure, shortened: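 Growth of a repair-deficient yeast mutant was monitored after compound treatment and expressed as inhibition relative to vehicle-treated cultures.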

[4] = NCI Yeast Anticancer Drug Screen. Data for the cln2 rad14 strain (AID 165);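 also: 0% = growth equal to vehicle treated cultures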; details: S. cerevisiae cln2 rad14 strain, at 50.0 µM, active compounds read high
Procedure, shortened: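 Relative to vehicle controls, growth inhibition of compound-treated cln2 rad14 yeast was recorded.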

[5] = NCI Yeast Anticancer Drug Screen. Data for the bub3 strain (AID 167); details: S. cerevisiae bub3 mutant strain, at 50.0 µM, active compounds read high
Procedure, shortened: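 Steps: expose the mutant yeast strain to compound; grow alongside vehicle-treated cultures; measure growth; express inhibition against the vehicle cultures.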

[6] = NCI Yeast Anticancer Drug Screen. Data for the mlh1 rad18 strain (AID 175); details: S. cerevisiae mlh1 rad18 strain growth inhibition; at 50.0 µM; active compounds read high
Procedure, shortened: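 Test agents were incubated with a yeast strain of defined genotype (DNA damage repair defect). Inhibition of growth was derived by comparison with vehicle-exposed cultures.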

Measured: growth inhibition

CCCCCCCCCCCCCC(=O)Oc1ccc2ccccc2c1
inactive: [1] -4.05% | [2] 3.5% | [3] -3.85% | [4] 5.7% | [5] -10.1% | [6] 8.7%

COc1ccc(C2OCCCO2)cc1
inactive: [1] 13.5% | [2] -19.1% | [3] -6.45% | [4] -34.4% | [5] -27.4% | [6] 4.45%

CCC[N+](C)(C)C
inactive: [1] 5.65% | [2] -28.2% | [3] -1.15% | [4] 6.4% | [5] 1.6% | [6] -5.45%

COC(=O)NCP(=O)(CNC(=O)OC)CNC(=O)OC
inactive: [1] 13.8% | [2] 1.4% | [3] -1.35% | [4] 8.65% | [5] -4% | [6] 10.7%

O=C(O)c1ccc2c(c1)C(=O)c1c(c(O)c3ccccc3c1O)C2=O
inactive: [1] 9.25% | [2] 6.25% | [3] 9.6% | [4] -11.7% | [5] 12.3% | [6] -8.55%

O=C1CCC(=O)N1c1ccc([I+]c2ccc(N3C(=O)CCC3=O)cc2)cc1
inactive: [1] 32.5% | [2] 6.65% | [3] 12.7% | [4] 15.1% | [5] -0.8% | [6] 14.4%

CC(C)(C)OC(=O)N[C@H]1CCN(C2CCCCC2)C1=O
inactive: [1] -34.9% | [2] -10.1% | [3] -22.1% | [4] 7.75% | [5] -6.4% | [6] -62.5%

O=S(=O)(OC12CCCCC1CN1CCCCC1C2)c1ccc(Br)cc1 (stereo not given)
inactive: [1] 14.6% | [2] 9.5% | [3] -4.1% | [4] -3.1% | [5] 3.7% | [6] 12.8%

COc1ccc2c(c1)OCC1=C2Oc2ccccc2C1
active: [1] 98.2% | [2] 99.3% | [3] 99.1% | [4] 98.6% | [5] 97.9% | [6] 98.8%

c1cnc2cccnc2c1
inactive: [1] -16.1% | [2] -30.4% | [3] -14.7% | [4] -6.15% | [5] -8.6% | [6] -9.9%

NCCCCCS(=O)(=O)O
inactive: [1] 17.4% | [2] -1.15% | [3] -0.85% | [4] 4.05% | [5] -0.65% | [6] 8.65%

Oc1cc2c(cc1C(c1ccc(Cl)cc1)N1CCCCC1)OCO2 (stereo not given)
inactive: [1] 9.65% | [2] -1.6% | [3] 1.25% | [4] -6.4% | [5] 11.1% | [6] 5.75%

COc1cc2c(cc1C)C(C)(C)CCC2(C)C
inactive: [1] 7.8% | [2] -0.45% | [3] -3.1% | [4] -45.1% | [5] 20.6% | [6] 4.15%

COc1ccc(-c2coc3c4c(c(CC=C(C)C)c(O)c3c2=O)OC(C)(C)C=C4)cc1OC
inactive: [1] 29.9% | [2] 13.8% | [3] 10.9% | [4] 37.7% | [5] 4.1% | [6] 16.8%

Nc1cccc(OCCOc2ccccc2[N+](=O)[O-])c1
inactive: [1] 5% | [2] 26.6% | [3] 28.1% | [4] -4.7% | [5] 29.5% | [6] 18.9%

Cc1cc2nn(C3CCCCO3)nc2cc1C (stereo not given)
inactive: [1] 1.75% | [2] -20.4% | [3] -21.6% | [4] -25.4% | [5] 8.05% | [6] -46.8%

Cc1ccc(O)c(O)c1
inactive: [1] 33.9% | [2] -13.1% | [3] -6.45% | [4] -8.9% | [5] -20.3% | [6] 23.9%

CCOC(=O)NC(C(=O)OCC)(N1CCN(c2cc3c(cc2F)c(=O)c(C(=O)O)cn3CC)CC1)C(F)(F)F (stereo not given)
inactive: [1] -10.5% | [2] -25.2% | [3] -11.1% | [4] -24.4% | [5] -7.55% | [6] -5.05%

Cc1nc(N)[nH]c(=O)c1CCO
inactive: [1] -1.3% | [2] -23% | [3] -36.6% | [4] 3.3% | [5] -15.1% | [6] -3.8%

Nc1nc(SCCc2ccccc2)nc2nc3c(c(-c4ccccc4)c12)CCCC3
inactive: [1] -23.3% | [2] -10.6% | [3] -3.2% | [4] 2.35% | [5] 0.05% | [6] 5.1%

CC1C2(C)OC(=N)C(C#N)(C(c3ccccc3)O2)C1(C#N)C#N (stereo not given)
inactive: [1] 8.7% | [2] -5.15% | [3] -13.4% | [4] 6.25% | [5] -3.2% | [6] -23.6%

O=C1c2ccccc2C(O)N1CCc1c[nH]c2ccccc12 (stereo not given)
inactive: [1] 12.4% | [2] -24.1% | [3] -12.1% | [4] 8.2% | [5] 1.3% | [6] -10.9%

Nc1ccc(S(=O)c2ccc(N)cc2)cc1
inactive: [1] 27.9% | [2] -14.1% | [3] 8.25% | [4] 20.8% | [5] 18.6% | [6] 33.1%

CC1=C(C(=O)Nc2cc(F)c(F)cc2F)C(c2cccc([N+](=O)[O-])c2)C(C(=O)Nc2ccccc2C(F)(F)F)=C(C)N1 (stereo not given)
inactive: [1] 20.4% | [2] 21.8% | [3] 8.4% | [4] 2.15% | [5] 9.75% | [6] -2.65%

N#C/C(=C\c1ccccn1)c1nc(-c2ccc(Cl)cc2)cs1
inactive: [1] -9.6% | [2] -27.9% | [3] -12.7% | [4] -0.1% | [5] 0.5% | [6] -14.6%

CC(=O)OCC1OC(n2cnc3c(N)ncnc32)C2OC(C)(C)OC12 (stereo not given)
inactive: [1] 11.4% | [2] -30.2% | [3] -19.1% | [4] 1.45% | [5] -1.9% | [6] -12.8%

NCOC(=O)Cc1ccc(Br)cc1
inactive: [1] 14.8% | [2] 6.65% | [3] -0.35% | [4] -2.55% | [5] 4.15% | [6] 18.6%

C[n+]1c2ccccc2c(CNC(CCC(N)=O)C(=O)O)c2ccccc21 (stereo not given)
inactive: [4] 61.8%
active: [1] 83.3% | [2] 87.4% | [3] 80.6% | [5] 73.3% | [6] 87.8%

CCC(C)CN1C(=O)NC(C)(Cc2ccccc2)C1=O (stereo not given)
inactive: [1] 18.6% | [2] 1.25% | [3] 1.15% | [4] 16.8% | [5] 7.85% | [6] 4.25%

Cn1nc(-c2cccc(N)c2)cc1Cl
inactive: [1] -17.6% | [2] -10.4% | [3] 3.75% | [4] -39.5% | [5] -15.6% | [6] 2.95%

CCOC(C)(C(=O)O)c1cccc2ccccc12 (stereo not given)
inactive: [1] -20.4% | [2] -11% | [3] -7.95% | [4] 0.4% | [5] -8.8% | [6] 14.8%

CO/C(=N\N=C\c1cccc(Cl)c1)c1ccncc1
inactive: [1] 6.35% | [2] -9.6% | [3] -13.8% | [4] -24.4% | [5] -18.1% | [6] -11.1%

CCCN(CCC)S(=O)(=O)c1ccc(NC(=O)Oc2ccccc2OC)cc1
inactive: [1] 41.6% | [2] 3.8% | [3] 31.8% | [4] 20.6% | [5] -7.3% | [6] 22.3%

O=C1C=C(C2=CC(=O)C(=O)c3ccccc32)c2ccccc2C1=O
inactive: [1] 27.5% | [2] 9.45% | [3] 6.55% | [4] -5% | [5] 53.1% | [6] 35.2%

Nc1ccc(C(=O)O)c(O)c1.Nc1ccc(C(=O)O)c(O)c1.[Cu]
inactive: [1] -13.4% | [2] 2.4% | [3] -20.3% | [4] 3.6% | [5] -1.95% | [6] -5.05%

Cc1ccc([N+](=O)[O-])cc1NC(=O)C(=O)Cc1occc(=O)c1O
inactive: [1] -12.6% | [2] -6% | [3] 0.65% | [4] -3.45% | [5] -8.85% | [6] -6.95%

C=C(C)C(=O)Oc1ccccc1-c1ccccc1
inactive: [1] 2.55% | [2] -10.2% | [3] -5.5% | [4] 15.6% | [5] 2.65% | [6] -26.5%

CCN(CC)C1=Nc2ccccc2N(c2ccccc2)C(=S)C1
inactive: [1] 46.9% | [2] 25.5% | [3] 30.1% | [4] 13.9% | [5] 36.2% | [6] 51.2%

O=C1CC[C@@H](S(=O)(=O)c2ccccc2)[C@@H](/C=C/c2ccccc2)O1
inactive: [1] -26.8% | [2] -1.75% | [3] 7.15% | [4] -12.8% | [5] -10.7% | [6] -6.7%

COc1ccc(/C=N/N2CCN(/N=C/c3ccc(OC)c(O)c3)CC2)cc1O
inactive: [1] 22.1% | [2] 4.5% | [3] 15.1% | [4] 28.6% | [5] 1.05% | [6] 9.85%
